In the library only some 4.2% were active in any assay of this set; here they are far more common.
CHOP inhibitor: blocks CHOP induction under ER stress | CHO-K1 CHOP-promoter luciferase, tunicamycin-induced, 15-18 h | hit rate 3.8% among 220,000 | inhibition, % at 10 µM;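 active means compounds that reduced the stress-induced luciferase reporter signal by more than about 70% of percent inhibition, limit read from the data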
Hsp70 act: switches on Hsp70 transcription; activation, % at 10 µM; hit rate 0.04% among 200,000; HeLa Hsp70 promoter luciferase reporter, luminescence; scaled: vehicle 0, proteasome-inhibitor control 100%;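 active means activation above the mean across all tested compounds plus 3 SD, cutoff set per campaign, cut at about 5.5% in these data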
S1P4 antag: blocks the human S1P4 receptor; O95977; S1P4-expressing cells, antagonist mode, reporter read-out; inhibition, % at 4.98 µM; hit rate 0.26% among 220,000; AID 1510; in the data active means inhibition above about 29%
Target sequence (O95977 whole entry, looked up): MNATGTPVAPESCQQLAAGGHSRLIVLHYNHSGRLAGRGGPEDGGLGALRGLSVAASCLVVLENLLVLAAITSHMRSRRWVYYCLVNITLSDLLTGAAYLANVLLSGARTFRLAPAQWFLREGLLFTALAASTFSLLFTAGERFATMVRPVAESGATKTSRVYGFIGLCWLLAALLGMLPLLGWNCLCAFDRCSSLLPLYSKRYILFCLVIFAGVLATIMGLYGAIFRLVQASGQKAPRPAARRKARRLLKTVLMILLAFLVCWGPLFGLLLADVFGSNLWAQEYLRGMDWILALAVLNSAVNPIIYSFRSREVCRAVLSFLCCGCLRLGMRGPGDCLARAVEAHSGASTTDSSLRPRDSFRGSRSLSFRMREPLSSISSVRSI
S1P4 agonist: human S1P4 receptor agonism | O95977 | S1P4-expressing cell line, agonist reporter assay | activation, % at 4.98 µM | hit rate 0.35% among 220,000; in the data active means activation above about 11%
Of the large screens only hits and unclear results are named; the others gave an inactive call; ! = not active in a repeat.

COc1cc2[nH]c(=O)n(CCC(=O)N3CCN(c4cccc(C)c4C)CC3)c(=O)c2cc1OC	CHOP inhibitor 93.1
Cc1nnc(SCC(=O)Nc2ccc(-c3nc4ccccc4s3)cc2)s1	CHOP inhibitor 85.9
O=C(CSc1nc2ccccc2c(=O)[nH]1)c1ccccc1	none
CC(C)(Oc1ccc(Cl)cc1)C(=O)OCn1nnc2ccccc2c1=O	CHOP inhibitor 78
O=C(O)c1ccc(N/N=C/C=C/c2ccccc2[N+](=O)[O-])cc1	none
CCOc1ccc(NC(=O)COC(=O)c2ccc3c(c2)C(=O)N(CCc2ccccc2)C3=O)cc1	none
CC(NC(=O)CCc1nnc(Cc2cccc(C(F)(F)F)c2)o1)C1CC1 (stereo unspecified)	none
Cc1ccc(-n2c(SCC(N)=O)nnc2-c2ccccn2)cc1	none
COc1ccc(CCn2c(N)c(C(=O)NCc3ccco3)c3nc4ccccc4nc32)cc1	none
O=S(=O)(CC(O)CS(=O)(=O)c1ccc(Cl)cc1)c1ccccc1 (stereo unspecified)	none (no result: Hsp70 act)
COc1ccc(OC)c(-c2c3cc(O)c(=O)cc-3oc3cc(O)c(O)cc23)c1	none
COCCNC(=S)Nc1ccc(Cl)c(Cl)c1	none
Cc1cccc(C)c1NC(=O)c1cccc2c1-c1ccccc1C2=O	CHOP inhibitor 78
O=S(=O)(c1ccccc1)c1cnn2c(C(F)(F)F)cc(-c3ccc(F)cc3)nc12	CHOP inhibitor 71
C/C(=C\C(=O)c1ccc(Br)cc1)NCc1ccccc1	none
Cc1cc(C)nc(N/N=C/C2=C(O)CC(c3ccc(F)cc3)CC2=O)n1 (stereo unspecified)	CHOP inhibitor 74.9 (no result: Hsp70 act)
Cc1ccc(-n2ncc3c(NCc4ccccc4)ncnc32)cc1	CHOP inhibitor 79.9
Cc1ccc(C)c(N2CCN(C(=O)Cc3cn(C)c4ccccc34)CC2)c1	CHOP inhibitor 74.1
Cc1ccc(Cl)cc1N1CCN(C(=O)Cc2cn(C)c3ccccc23)CC1	none
COc1cc(NS(=O)(=O)c2ccc(NC(C)=O)cc2)nc(OC)n1	none
CC(C)c1ccc(N(C(=O)c2csnn2)C(C(=O)NC(C)(C)C)c2cccnc2)cc1 (stereo unspecified)	none
COc1cc(/C=N/NC(=O)CCc2c(C)n[nH]c2C)cc(OC)c1OC	none
COc1ccc(-n2cnc3scc(-c4ccc(OC)c(OC)c4)c3c2=O)cc1	CHOP inhibitor 75.8
S=C(NCCCN1CCOCC1)N1CCN(c2nc(-c3ccc(Cl)cc3)cs2)CC1	CHOP inhibitor 87.6
Nc1ccc(-c2nc3ccc(C(=O)O)cc3s2)cc1	CHOP inhibitor 92.1
C=CCOc1ccc(/C=C2\SC(=S)N(C(C(=O)O)c3ccccc3)C2=O)cc1 (stereo unspecified)	CHOP inhibitor 90 (no result: Hsp70 act)
c1ccc(Cn2nnnc2C(c2cccs2)N2CCSCC2)cc1 (stereo unspecified)	none
O=C(N/N=C/c1ccccc1)c1ccco1	none (no result: Hsp70 act)
CCCc1ccc(OCc2ccc(C(=O)N3CCN(c4ccccn4)CC3)o2)c(OC)c1	CHOP inhibitor 79
C=CCOc1cccc(C2/C(=C(/O)c3ccccc3)C(=O)C(=O)N2CCN2CCOCC2)c1 (stereo unspecified)	none
COc1cc(-c2nc(S(=O)(=O)c3ccccc3)c(N3CCOCC3)o2)cc(OC)c1OC	none
Cc1ccc(NC(=S)N/N=C2/CCCCc3ccccc32)cc1	none (no result: Hsp70 act)
O=c1cc(-c2ccccc2Cl)oc2c([N+](=O)[O-])c(O)cc(O)c12	CHOP inhibitor 76
COc1ccc2[nH]c3c(c2c1)CCn1c-3nc2ccccc2c1=O	CHOP inhibitor 70.8
CC(C)(C)NC(=O)Cc1ccc(Cl)c(Cl)c1	none
COc1ccc(Nc2nc(Cl)nc(N3CCN(c4ccc(OC)cc4)CC3)n2)cc1	CHOP inhibitor 93.2
O=C(COC(=O)c1cn(-c2ccccc2)nc1-c1ccccc1)Nc1ncc(Cl)cc1Cl	CHOP inhibitor 77 (no result: Hsp70 act)
O=C(CSC1=NNC(c2ccccn2)S1)Nc1ccc(C(F)(F)F)cc1 (stereo unspecified)	CHOP inhibitor 73.4 (no result: Hsp70 act)
COc1ccccc1NS(=O)(=O)c1cc([N+](=O)[O-])ccc1N/N=C/c1c(C)[nH]c2ccccc12	CHOP inhibitor 84.3
Cn1c(=O)n(C)c2cc([N+](=O)[O-])c(N3CCN(S(=O)(=O)c4ccc(C(C)(C)C)cc4)CC3)cc21	CHOP inhibitor 75.0
CN(C)c1ccc(C(CNS(=O)(=O)c2ccc3ccccc3c2)c2c[nH]c3ccccc23)cc1 (stereo unspecified)	CHOP inhibitor 76
Fc1ccc(-c2nnc(NC3=NCCCCC3)o2)cc1	CHOP inhibitor 75.0
Brc1ccc(-c2nnc3ccc(N4CCN(c5ccccc5)CC4)nn23)cc1	none
Cc1ccc(OCCNC(=O)/C=C/c2ccc([N+](=O)[O-])cc2)cc1C	none
Nc1c(-c2ccsc2)cnc2ncnn12	none
C=CCn1c(SCC(=O)N2c3ccccc3Sc3ccccc32)nnc1-c1ccco1	none (no result: Hsp70 act)
CCCC(=O)Nc1cccc(-c2nc3ccccc3o2)c1	none
O=C(/C=C/c1ccccc1)N1c2ccccc2Sc2ccc(C(F)(F)F)cc21	CHOP inhibitor 70.5
Fc1ccccc1-c1nc(NCCCN2CCOCC2)c2ccccc2n1	none
O=c1c2ccccc2nc2n1CCS2(=O)=O	CHOP inhibitor 84 (no result: Hsp70 act)
Cc1ccc(C)c(N(CC(=O)N/N=C/c2ccc(-c3ccc([N+](=O)[O-])cc3)o2)S(=O)(=O)c2ccccc2)c1	CHOP inhibitor 82
CCOc1cc(/C=C2\SC(=O)N(c3ccc(O)cc3)C2=O)ccc1O	none (no result: Hsp70 act)
CCc1nc2ccccc2c(=O)n1NC(=O)c1c(O)c2cccc3c2n(c1=O)CCC3	CHOP inhibitor 94.5
Cc1ccc(S(=O)(=O)Nc2cccc3ncccc23)cc1	none (no result: Hsp70 act)
CN=C1SC(CC(=O)Nc2ccccc2F)C(=O)N1C (stereo unspecified)	none
Cc1cccc(N2CCc3c2nc2ccc(Br)cc2c3N)c1	none
O=C(c1cccc(F)c1)N1CCN(c2cc(N3CCCCC3)c(F)cc2[N+](=O)[O-])CC1	CHOP inhibitor 73
Cc1ccc(NC(=O)c2cc(N(C)C)ccc2[P+](=O)O)cc1	CHOP inhibitor 90.8
Cc1ccc(N/C=C/C(=O)C(C)(C)C)c(O)c1	CHOP inhibitor 85.6
CC1CC(C)CN(CCOc2ccccc2-c2ccccc2)C1 (stereo unspecified)	CHOP inhibitor 92.6
O=C(COc1cccc(Br)c1)NN=C1c2ccccc2-c2ccccc21	none
O=S(=O)(c1ccc(Cl)c(C(F)(F)F)c1)N1CCN(c2ccccn2)CC1	CHOP inhibitor 71.5
C=CCOc1ccc(/C=N/N2C(=O)C(CC(=O)Nc3ccc(F)cc3F)SC2=NC)cc1 (stereo unspecified)	CHOP inhibitor 70.2
N#CC1=C(N)c2ccccc2CC12CCCCC2	CHOP inhibitor 78.0
Cc1ccc(CN2C(=O)c3ccccc3C2C(=O)NCc2cccnc2)cc1 (stereo unspecified)	none
COc1ccc(C(=O)Nc2cccc(-c3nnc(-c4ccco4)o3)c2)cc1	CHOP inhibitor 72
CN(C)CCOC(=O)C12CC3(C)CC(C)(CC(C)(C3)C1)C2	CHOP inhibitor 94.0
CCOC(=O)c1cc2sccc2n1Cc1ccccc1	CHOP inhibitor 80.2
Cc1cc(C(=O)OC(C(=O)Nc2cccc(C(F)(F)F)c2)c2ccccc2)c(C)o1 (stereo unspecified)	CHOP inhibitor 83
CC(SC1=NCCS1)C(=O)Nc1nnc(-c2ccc(F)cc2)s1 (stereo unspecified)	none
C=CCn1c(SCC(O)Cn2c3ccccc3c3ccccc32)nnc1-c1ccco1 (stereo unspecified)	CHOP inhibitor 77
CCOC(=O)c1nnn(-c2nonc2-n2cccc2)c1C	none
COc1ccc(CNC(=O)c2cc(-c3ccncc3)nc3c(C)cc(C)cc23)cc1OC	CHOP inhibitor 88.5
